This is a sample that favours compounds with a hit; in the whole collection about 7.4% have one here.
HEK293 tox: Cytotoxic Profiling in HEK 293 Cell Line of Diverse Libraries Using Quantitative High-Throughput Screening | HEK 293 viability, ATP luminescence (CellTiter-Glo), 48-72 h | Potency, µM (top dose mostly 115 µM), for the others: top-dose activity change, negative = cytotoxicity, most hits filed as inhibitors | 94,000 tested, 6.6% active; note: nearly all actives have a fitted effect of over 60% in size
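HEK 293 cells at 250 cells/well were exposed to compounds by pintool transfer for 48 or 72 hr at 37 degree Celsius, 5% CO2. Viability was read as ATP-coupled luminescence with CellTiter-Glo after 10 min at room temperature.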
SNCA expr inh: Primary qHTS assay for inhibitors of alpha-synuclein gene (SNCA) expression; 140,000 tested, 0.17% active; Potency, µM (highest dose often 57.2 µM), for inactives: top-dose activity change, negative = inhibition, most hits filed as inhibitors; HEK-293 SNCA-luciferase knock-in, luminescence, 24 h;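 note: plate controls were DMSO cells for no effect and cell-free wells for full effect; nearly all actives have a fitted effect of over 45% in size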
Luciferase inh: Firefly luciferase inhibition profiling of diverse chemical library using quantitative high-throughput screening | Luciferin 4-monooxygenase (Photinus pyralis), P08659 | AID 1347043, 2019 | 76,000 tested, 2.5% active | Potency, µM (top dose mostly 115 µM), most hits filed as inhibitors | purified P. pyralis luciferase, luminescence, biochemical; note: nearly all actives have a fitted effect of over 65% in size
Target sequence (P08659 whole entry, looked up): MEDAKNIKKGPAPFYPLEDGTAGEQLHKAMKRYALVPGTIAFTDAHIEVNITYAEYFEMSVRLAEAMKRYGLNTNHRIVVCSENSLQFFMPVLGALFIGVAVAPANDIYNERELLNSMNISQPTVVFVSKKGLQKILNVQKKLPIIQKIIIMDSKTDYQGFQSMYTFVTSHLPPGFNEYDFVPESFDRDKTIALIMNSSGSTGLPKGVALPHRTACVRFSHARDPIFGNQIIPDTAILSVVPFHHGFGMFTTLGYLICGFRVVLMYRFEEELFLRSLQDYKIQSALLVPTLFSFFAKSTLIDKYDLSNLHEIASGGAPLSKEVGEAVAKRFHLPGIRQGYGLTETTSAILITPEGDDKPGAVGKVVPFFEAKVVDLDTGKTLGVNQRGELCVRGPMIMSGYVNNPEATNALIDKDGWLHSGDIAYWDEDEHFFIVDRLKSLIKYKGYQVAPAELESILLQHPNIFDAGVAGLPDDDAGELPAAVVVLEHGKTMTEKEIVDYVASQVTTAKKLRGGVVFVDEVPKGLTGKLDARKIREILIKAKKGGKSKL
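FLuc 10nM, D-luciferin 10uM, ATP 10uM, Mg acetate 10mM, Tris acetate pH 7.5, Tween/BSA; cpd qHTS; enzyme added last; CCD luminescence.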
3T3 cytotox: Cytotoxic Profiling in NIH 3T3 Cell Line of Diverse Libraries Using Quantitative High-Throughput Screening | AID 1345082, 2018 | 94,000 tested, 4.3% active | NIH 3T3 viability, CellTiter-Glo ATP luminescence, 48-72 h | Potency, µM (series often up to 96.7 µM), for the others: top-dose activity change, negative = cytotoxicity, actives largely listed as inhibitors; note: nearly all actives have a fitted effect of over 55% in size
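First NIH 3T3 cells are plated at 400 cells/well; next compound is pinned in; then plates incubate 48 or 72 hr at 37 °C; finally CellTiter-Glo is added and luminescence read after 10 min.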
NPR1 antag: Natriuretic polypeptide receptor (hNpr1) antagonism - Primary qHTS. HEK293 hNpr1 GloSensor cGMP, ANP-stimulated luminescence. Potency, µM (titrated, usually from 46.3 µM), inactives show top-dose activity change, negative = inhibition, actives largely listed as inhibitors. 76,000 tested, 1.6% active. AID 1347048, 2019; calls by dose curve; note: nearly all actives have a fitted effect of over 60% in size
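HEK293 cells stably expressing human Npr1 and cGMP GloSensor pGS-40F, loaded 2 h with 2% GloSensor reagent, given compound 30 min at room temperature. Luminescence read before and 20 min after 0.1 nM hNppA.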
HEK293 viab: GF-AFC viability counterscreen for inhibitors of alpha-synuclein gene (SNCA) expression | HEK-293-SNCA-luc viability, GF-AFC fluorescence, 24 h | Potency, µM (series often up to 57.1 µM), without a hit: top-dose activity change, negative = cytotoxicity, actives largely listed as cytotoxic | 150,000 tested, 0.12% active | AID 1671193, 2021;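 note: 0% = DMSO-treated cells and -100% = medium-only wells without cells; nearly all actives have a fitted effect of over 30% in size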
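Cytotoxicity counterscreen: after 24 h compound treatment of genome-edited SNCA-luciferase HEK-293 cells, live-cell protease substrate GF-AFC read by fluorescence after 30 min; activity scaled between DMSO (0%) and medium-only (-100%), curves Hill-fitted.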
Numbers without * were called inactive; i = inactive; ? = inconclusive; . = not tested or not shown; [ ] = dose if it differs, or a comment. Unless noted, calls come from the whole dose curve; as a rule, active = well fitted curve in the direction sought with a large enough effect; inconclusive = small, poorly fitted or top-dose-only effect, or another doubt; inactive = no such curve, though single readings can be large; an effect the other way counts as inactive or inconclusive. Unless noted, % is set by controls: 0 for no effect and ±100 for the full control effect; potency is the fitted concentration of half-maximal effect.

SMILES | HEK293 tox | SNCA expr inh | Luciferase inh | 3T3 cytotox | NPR1 antag | HEK293 viab
CC(=O)N1CCNc2cc(-c3ccc(Oc4ccccc4)cc3)ncc2C1 | 71µM* | 194%[87.6 µM] | 20µM* | ? | -19%[70.6 µM] | -7%[87.6 µM]
O=C(c1ccc(-c2cccs2)cc1)N1CCC(N[S+](=O)([O-])c2cccs2)CC1 | 45µM* | -4% | . | ? | . | 5%[12.5 µM]
c1ccc(CCc2noc(-c3ccc(N4CCCOCC4)nc3)n2)cc1 | ? | 136% | 32µM* | ? | ? | 3%
CCc1ccc(N2CC(c3noc(C4(c5ccc(OC)cc5)CC4)n3)CC2=O)cc1 (stereo not given) | 45µM* | -15% | i | ? | ? | 5%
CN1CCC(N[C@H]2C[C@@H](Cc3cc(-c4ccccc4)on3)C2(C)C)CC1 | 8.9µM* | ? | i | 8.9µM* | -4%[70.6 µM] | ?
C=CCNC(=O)[C@@H]1Cc2cn(CC3CC3)c3cccc(c23)[C@H](CC(C)C)N1 | 50µM* | ? | i | ? | -16%[70.6 µM] | -10%[87.6 µM]
CCn1ncc(CN2CCCC23CCN(c2cc(C)nc4ccccc24)CC3)c1C | ? | 0% | i | ? | 1% | -17%
CN(Cc1nccn1C)C(=O)c1csc2nc(-c3ccc(C(F)(F)F)cc3)cn12 | 40µM* | 12% | 40µM* | ? | -11% | -3%
O=C(NCc1cccs1)C1CCCN(Cc2cccc(-c3ccc(F)cc3F)c2)C1 (stereo not given) | 45µM* | ? | . | ? | . | -10%
Cc1ccc(F)c(OC2(C(=O)O)CCN(Cc3cccc(C)n3)CC2)c1 | 3% | 1% | i | -12% | 3% | -1%
COc1ccccc1-c1cccc(CN2CCC(N[S+](=O)([O-])c3c(C)noc3C)CC2)c1 | 35µM* | -13% | . | 35µM* | . | -9%
Cn1ncc2c(C(=O)NCC(F)F)cc(-c3cccc(C(F)(F)F)c3)nc21 | -2% | . | . | -10% | . | .
CC(C)c1noc(-c2cn(C3CCN(C(=O)c4ccc(F)cc4)C3)nn2)n1 (stereo not given) | ? | -27% | i | -26% | -5% | 0%
Cc1noc2c(NCC3CCOCC3)cc(-c3cccnc3)nc12 | -5%[172 µM] | 3%[87.6 µM] | i | ? | 7%[70.6 µM] | -7%[87.6 µM]
CC(C)CCN1CCC2(CC1)CC(=O)Nc1ccccc1O2 | -22%[172 µM] | -25%[87.6 µM] | i | -18%[138 µM] | 23%[70.6 µM] | 0%[87.6 µM]
CCCCc1cc(C[C@@H]2C[C@H](NC(=O)C(C)(C)C)C2(C)C)no1 | 71µM* | 36%[87.6 µM] | ? | ? | -25%[70.6 µM] | -21%[87.6 µM]
Cn1ncc2c(C(=O)NCc3cccnc3)cc(-c3cccnc3)nc21 | ? | -30% | . | ? | . | -10%
O=C1CO[C@H]2CCN(Cc3ccccc3Cl)CC[C@@H]2N1CCc1cccnc1 | ? | 6%[87.6 µM] | i | 100µM* | -29%[70.6 µM] | -3%[87.6 µM]
CC(=O)N1CCC([C@@H]2CN(Cc3ccc(C#N)cc3)C[C@H]2CO)CC1 | -22% | 10% | i | -17% | -2% | 4%[12.5 µM]
COc1ccc(F)cc1Nc1cnc2ccc(N(C)C)nn12 | 100µM* | -22%[87.6 µM] | i | ? | 1%[70.6 µM] | 7%[87.6 µM]
O=C(Nc1ccc2c(N3CCOCC3)ncnc2c1)c1cccc(Cl)c1 | ? | 10% | i | 7.1µM* | -3% | -21%
Cc1cccc(C(=O)N2CCCN(c3cc(-c4ccc(Cl)cc4)[nH]n3)CC2)c1 | ? | -2% | i | ? | -30% | -5%
O=c1n(CCN2CCCN([S+](=O)([O-])c3cccc(C(F)(F)F)c3)CC2)nc2n1CCCC2 | -10% | . | . | -21% | . | .
